Compounds with a hit are over-represented: about 5.8% of the library has one in this group of screens.
Gal4-VP16 FLuc = counter-screen for ROR gamma inhibitors: Gal4-VP16 reporter; Drosophila S2 Gal4-VP16 UAS-luciferase, luminescence, 20 h; Potency, µM (titrated, usually from 53.6 µM), for the others: top-dose activity, negative = inhibition, hits mostly inhibitors; 310,000 compounds, 3.5% hits; AID 2546;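 note: Gal4-VP16 expression switched on by copper sulfate through the metallothionein promoter; potency is the fitted concentration of half-maximal effect; % is set by controls: 0 for no effect and ±100 for the full control effect; nearly all actives have a fitted effect of over 50% in size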
TRPV1 potentiator = enhances activation of the human vanilloid receptor TRPV1; Q8NER1; TRPV1-expressing cells, Fluo-8 calcium influx, capsaicin EC20 potentiation; potentiation, % at 8.33 µM; 320,000 compounds, 0.02% hits; AID 540277; in the data active = potentiation above about 80%; inconclusive = between about 30% and that limit; note: 0% is about no effect
Target sequence (Q8NER1 whole entry, looked up): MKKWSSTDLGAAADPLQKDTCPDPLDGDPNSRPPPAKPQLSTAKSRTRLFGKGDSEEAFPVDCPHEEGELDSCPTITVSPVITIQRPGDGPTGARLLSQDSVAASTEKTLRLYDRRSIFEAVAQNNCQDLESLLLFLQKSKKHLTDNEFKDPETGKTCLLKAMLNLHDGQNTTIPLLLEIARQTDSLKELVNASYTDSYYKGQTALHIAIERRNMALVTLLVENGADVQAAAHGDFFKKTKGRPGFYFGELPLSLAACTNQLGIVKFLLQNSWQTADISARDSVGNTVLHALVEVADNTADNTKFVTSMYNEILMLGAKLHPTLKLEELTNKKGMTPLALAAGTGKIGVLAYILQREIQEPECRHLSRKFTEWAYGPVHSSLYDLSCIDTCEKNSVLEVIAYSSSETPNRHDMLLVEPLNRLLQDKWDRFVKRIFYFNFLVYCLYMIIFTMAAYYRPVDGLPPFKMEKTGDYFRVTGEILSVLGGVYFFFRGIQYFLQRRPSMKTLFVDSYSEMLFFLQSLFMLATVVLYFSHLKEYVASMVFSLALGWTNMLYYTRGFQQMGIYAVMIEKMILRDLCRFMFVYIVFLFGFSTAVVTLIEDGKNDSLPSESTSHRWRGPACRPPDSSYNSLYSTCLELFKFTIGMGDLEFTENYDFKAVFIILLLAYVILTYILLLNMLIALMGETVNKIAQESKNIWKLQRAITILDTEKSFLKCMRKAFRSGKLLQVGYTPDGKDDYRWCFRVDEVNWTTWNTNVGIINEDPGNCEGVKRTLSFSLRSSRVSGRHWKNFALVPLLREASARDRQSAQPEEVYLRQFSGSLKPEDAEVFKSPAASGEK
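Cells expressing TRPV1 were dye-loaded with Fluo-8 and read kinetically: 10 s baseline, 3 min after compound (agonist portion), then 2 min after EC20 capsaicin (allosteric enhancer portion). Calcium-bound dye fluorescence at 480/520 nm.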
RORg inh = inhibitors of mouse ROR gamma transcriptional activity; 310,000 compounds, 5.4% hits; Drosophila S2 Gal4-RORgamma UAS-luciferase reporter, 20 h; Potency, µM (top dose mostly 53.6 µM), without a hit: at the highest dose activity change, negative = inhibition, usual class: inhibitors; P51450; note: potency is the fitted concentration of half-maximal effect; % is set by controls: 0 for no effect and ±100 for the full control effect; nearly all actives have a fitted effect of over 60% in size
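Drosophila S2 cells stably expressing Gal4-DBD/mouse RORγ fusion under metallothionein promoter plus UAS-luciferase; compound 1 h, then 700 uM CuSO4 induction for 20 h at ambient temperature; inhibition read as reduced luminescence.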
uPA generation = cell surface uPA generation inhibition; cell surface uPA generation assay, qHTS; Potency, µM (top dose mostly 38.3 µM), inactives show at the top dose activity change, negative = inhibition, most hits filed as inhibitors; 330,000 compounds, 0.31% hits; active = well fitted inhibition curve with a large enough effect; inconclusive = small, poorly fitted or top-dose-only effect; inactive = no such curve, though single readings can be large or run the other way; tested in mouse RAW 264.7 cells; note: potency is the fitted concentration of half-maximal effect; % is set by controls: 0 for no effect and ±100 for the full control effect; nearly all actives have a fitted effect of over 55% in size
TRPV1 ag = agonists of human vanilloid receptor 1 (TRPV1); Q8NER1; activation, % at 8.33 µM; 320,000 compounds, 0.19% hits; TRPV1-expressing cells, Fluo-8 calcium influx, agonist mode; AID 540275; in the data active = activation above about 80%; inconclusive = between about 30% and that limit; note: 0% is about no effect
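TRPV1-expressing cells were cultured overnight at 35.5C and loaded with Fluo-8 calcium dye for 40 to 90 min at room temperature. After a 10 s baseline, compound was added and calcium influx was read kinetically for 3 min (ex 480/em 520 nm).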
Starred values were filed as active, the others as inactive; [ ] = remark or other dose. Unless noted, calls come from the whole dose curve; as a rule, active = well fitted curve in the direction sought with a large enough effect; inconclusive = small, poorly fitted or top-dose-only effect, or another doubt; inactive = no such curve, though single readings can be large; an effect the other way counts as inactive or inconclusive.

For CCCCN1CCc2c(c3ccccc3n2Cc2ccccc2)C1 the results were Gal4-VP16 FLuc 2%, TRPV1 potentiator 3, RORg inh 13%, uPA generation -32% and TRPV1 ag 5.
`COc1cc(=O)n(C)c2ccccc12` gave Gal4-VP16 FLuc 0%, TRPV1 potentiator -1, RORg inh 13µM*, uPA generation -16% and TRPV1 ag 0.
Screening COc1ccccc1-n1c(CCn2nc(C)c(Br)c2C)n[nH]c1=S returned Gal4-VP16 FLuc inconclusive, TRPV1 potentiator -14, RORg inh 10µM*, uPA generation -3% and TRPV1 ag 3.
O=C(c1cc2ccccc2o1)N1CCN=C1SCc1cccnc1 was read as Gal4-VP16 FLuc 12%, TRPV1 potentiator 0, RORg inh -15%, uPA generation 2% and TRPV1 ag 7.
`COc1ccc(OCc2nc3c4cc(OC)c(OC)cc4nc(=S)n3[nH]2)cc1` gave Gal4-VP16 FLuc 0.71µM*, TRPV1 potentiator 20, RORg inh 0.4µM*, uPA generation -8% and TRPV1 ag -3.
CC(=O)c1ccc(NC(=O)Nc2ccc(NS(=O)(=O)c3ccc(C)cc3)cc2)cc1 was read as Gal4-VP16 FLuc -4%, TRPV1 potentiator 9, RORg inh inconclusive, uPA generation 9% and TRPV1 ag -1.
CCOCCCNC(=O)/C(C#N)=C/c1ccc(Cl)c([N+](=O)[O-])c1 was read as Gal4-VP16 FLuc inconclusive, TRPV1 potentiator -6, RORg inh 13µM*, uPA generation 3% and TRPV1 ag 7.
COc1ccc(OC/C(O)=C(\C#N)c2nc3ccccc3[nH]2)cc1 was read as Gal4-VP16 FLuc -2%, TRPV1 potentiator -5, RORg inh -36%, uPA generation -11% and TRPV1 ag 5.
For C[C@@H](CN1c2ccccc2Sc2ccccc21)N(C)C the results were Gal4-VP16 FLuc 9%[17 µM] and RORg inh 0%[16.9 µM].
Screening Cc1cccc(C)c1NC(=S)Nc1ccc(F)cc1 returned Gal4-VP16 FLuc inconclusive, TRPV1 potentiator 10, RORg inh 10µM*, uPA generation 1% and TRPV1 ag 3.
`O=C(N/N=C/C=C\c1ccco1)c1ccccn1` gave Gal4-VP16 FLuc -4%, TRPV1 potentiator 4, RORg inh 40%, uPA generation -7% and TRPV1 ag inconclusive.
For Cc1nc(N(C)Cc2ccccc2)c2c(C)c(C)sc2n1 the results were Gal4-VP16 FLuc inconclusive, TRPV1 potentiator -9, RORg inh 20µM*, uPA generation -1% and TRPV1 ag 18.
For c1ccc(COc2cccc(CNCc3ccccn3)c2)cc1 the results were Gal4-VP16 FLuc -19%, TRPV1 potentiator -10, RORg inh 11µM*, uPA generation inconclusive and TRPV1 ag 6.
Screening O=C(NCc1ccc(F)cc1)C1CCN(c2cnccn2)CC1 returned Gal4-VP16 FLuc -9%, TRPV1 potentiator -10, RORg inh -2%, uPA generation 7% and TRPV1 ag 2.
For COc1cc2[nH]c(=S)nc(NCc3ccccc3)c2cc1OC the results were Gal4-VP16 FLuc inconclusive, TRPV1 potentiator -1, RORg inh 7.1µM*, uPA generation -5% and TRPV1 ag 0.
For Cc1ccc(Sc2ncccc2C(=O)NCC(c2ccc(F)cc2)N2CCOCC2)c(C)c1 (stereo not drawn) the results were TRPV1 potentiator 17, uPA generation -9% and TRPV1 ag 10.
For Nc1c2ccccc2nc2c(O)cccc12 the results were Gal4-VP16 FLuc 3%[17 µM] and RORg inh 28%[16.9 µM].
Screening COc1cccc(NC(=O)CN(C)C(=O)c2cccnc2Nc2cccc(C(F)(F)F)c2)c1 returned TRPV1 potentiator -10, uPA generation -11% and TRPV1 ag 15.
O=c1c2c(nc3cc(-c4ccc(F)cc4)[nH]n13)CCC2 was read as Gal4-VP16 FLuc -20%, TRPV1 potentiator -5, RORg inh 1%, uPA generation 0% and TRPV1 ag -1.
Screening COc1ccc(NC(=S)N(CCCN2CCN(C)CC2)Cc2cccs2)cc1 returned Gal4-VP16 FLuc 1%, TRPV1 potentiator 3, RORg inh -11%, uPA generation -7% and TRPV1 ag -2.
`CCCCCN=Cc1c(C)[nH]n(-c2nc3ccccc3s2)c1=O` gave Gal4-VP16 FLuc inconclusive, TRPV1 potentiator 2, RORg inh 10µM* and TRPV1 ag 8.
CCCCN(C)CCNC(=O)c1cn(C)c(=O)c2c1c1ccccc1n2C was read as Gal4-VP16 FLuc -1%, TRPV1 potentiator 11, RORg inh 6%, uPA generation -4% and TRPV1 ag -7.
For N#Cc1ccc(-c2nc3ccc(Br)cc3c(=O)n2O)cc1 the results were Gal4-VP16 FLuc -2%, TRPV1 potentiator 23, RORg inh -39%, uPA generation 3% and TRPV1 ag -5.
Cc1ccccc1-c1nc(CN2CCCC2c2ccc(F)cc2)c(C)o1 (stereo not drawn) was read as Gal4-VP16 FLuc 2%, TRPV1 potentiator -11, RORg inh -42%, uPA generation 5% and TRPV1 ag 16.
COC(=O)C1=C(C)N(C)C(=O)NC1c1cccc2ccccc12 (stereo not drawn) was read as Gal4-VP16 FLuc -6%, TRPV1 potentiator 3, RORg inh -25%, uPA generation 1% and TRPV1 ag 1.
`O=C(CSc1nc2ccc([N+](=O)[O-])cc2[nH]1)c1ccc2ccccc2c1` gave Gal4-VP16 FLuc 3%, TRPV1 potentiator inconclusive, RORg inh -2% and TRPV1 ag 6.
`Cn1cccc1/C=N/n1c(-c2ccccc2)n[nH]c1=S` gave Gal4-VP16 FLuc inconclusive, TRPV1 potentiator -11, RORg inh 14µM*, uPA generation 1% and TRPV1 ag 0.
Screening O=C(NC(=S)Nc1ccc(F)cc1)C1CCCCC1 returned Gal4-VP16 FLuc 10µM*, TRPV1 potentiator -26, RORg inh 8.9µM*, uPA generation 3% and TRPV1 ag inconclusive.
For Oc1ccc(Cl)cc1C1=NNC(c2cc(Br)cc3c2OCOC3)C1 (stereo not drawn) the results were Gal4-VP16 FLuc inconclusive, TRPV1 potentiator 10, RORg inh 7.9µM*, uPA generation -3% and TRPV1 ag -2.
Screening COc1cc(CC(NC(C)=O)C(=O)NC2CCN(C(=O)Nc3ccc(C)cc3)CC2)cc(OC)c1 (stereo not drawn) returned Gal4-VP16 FLuc -5%, TRPV1 potentiator 4, RORg inh -26%, uPA generation 1% and TRPV1 ag 1.
`CC1CN(C(=S)NC(=O)c2ccccc2)CC(C)O1` (stereo not drawn) gave Gal4-VP16 FLuc 3.2µM*, TRPV1 potentiator -1, RORg inh 3.5µM*, uPA generation -1% and TRPV1 ag 1.
CO[C@@H]1COC(=O)C/C=C\[C@H](C)COC(=O)[C@H](Cc2ccccc2)NC(=O)C/C=C\[C@H]1C was read as Gal4-VP16 FLuc 5%[10 µM] and RORg inh 11%[10 µM].
